Records with an inconclusive call do not appear. A call without a number means that no potency is given here. A number with no mark means an inactive call. Active and inactive are the calls of the source. The call rests on the fitted dose curve; in most records, active means well fitted cell-killing curve with a large enough effect in the repeat runs; inconclusive means weak or mixed curves; inactive means flat fitted curve, though single readings scatter.
Assay: qHTS assay to identify small molecule antagonists of the TGF-beta/Smad signaling pathway - cell viability counter screen (AID 1346824); further: nearly all actives have a fitted effect of over 50% in size
Conditions: SBE-bla HEK293T viability, CellTiter-Glo luminescence; series mostly up to 76.8 µM; viability change, negative = cytotoxic: at the top concentration
Excerpt: U.S. Tox21 Program National Center for Advancing Translational Sciences [NCATS] NIH Chemical Genomics Center [NCGC] U.S. Environmental Protection Agency [EPA] National Institutes of Environmental Health Sciences [NIEHS] National Toxicology Program [NTP] U.S. Food and Drug Administration [FDA] Tox21 Assay Overview: Transforming growth factor beta (TGF-beta) superfamily consists of a large number of structurally related dimeric proteins that act as hormones or local mediators in regulating a wide range of biological functions. This superfamily includes TGF-betas themselves, the bone morphogenetic proteins (BMPs) and the activins. These ligands induce oligomerization of serine/threonine receptor kinases and phosphorylate the cytoplasmic signaling molecules of Smad protein family. CellSensor SBE-bla HEK 293T cell line (Life Technologies, Carlsbad, CA), responsive to TGF-beta was used to screen Tox21 10K compound library for identification of agonists/antagonists of the Smad signaling pathway. This cell line contains a beta-lactamase reporter gene under control of the Smad binding element (SBE) stably integrated into HEK 293T cells. Also cytotoxicity of the compounds was tested in parallel by measuring the cell viability using CellTiter-Glo assay system in the same wells.
Tox21 Assay Protocol Summary: SBE-bla HEK 293T cells were dispensed at 4,000/well in 5 uL of assay medium into black wall/clear-bottom 1536-well plates using a Multidrop Combi (ThermoFisher Scientific, Waltham, MA) dispenser. After the assay plates were incubated at 37 C and 5% CO2 for an overnight, 23 nL of compounds dissolved in DMSO, positive controls or DMSO only was transferred to the assay plate by a Pintool station (Kalypsys, San Diego, CA). Compound transfer was followed by the addition of 1 uL of 0.25 ng/mL TGF-beta1 or assay buffer using two separate tips of Flying Reagent Dispenser (FRD, Aurora Discovery, San Diego, CA). The assay plates were incubated at 37 C and 5% CO2 for 5 hr. One uL of LiveBLAzer B/G FRET substrate (Life Technologies) was added using a Flying Reagent Dispenser (FRD, Aurora Discovery, San Diego, CA) and the plates were incubated at room temperature for 2 hr. Fluorescence intensity (405 nm excitation, 460 nm and 530 nm emissions) was measured using an Envision plate reader (PerkinElmer, Shelton, CT). For cytotoxicity read, 4 uL of CellTiter-Glo reagent (Promega Corporation, Madison, WI) was added to each well of the assay plates using FRD. After 30 min incubation at room temperature, the luminescence intensity was measured using ViewLux plate reader (PerkinElmer).

Structure (SMILES) | Potency | viability change, negative = cytotoxic
CCOC(=O)[C@H](CCc1ccccc1)N[C@@H](C)C(=O)N1Cc2ccccc2C[C@H]1C(=O)O | inactive | –
C=C1C2CCC(C2)C1(C)C (stereo not given) | inactive | –
Oc1ccc(OCc2ccccc2)cc1 | inactive | –
OCCOCCOCCOCCO | inactive | –
O=[N+]([O-])c1cc(N(CCO)CCO)ccc1NCCO | inactive | –
CCCCCCCCCC(=O)O | inactive | –
CCc1ccc(O)cc1 | inactive | –
CCCCCCCCC | inactive | –
CC[Si](OC(C)=O)(OC(C)=O)OC(C)=O | inactive | –
CS(=O)(=O)Nc1ccc([N+](=O)[O-])cc1Oc1ccccc1 | inactive | –
CC(C)(C)C(=O)C1C(=O)c2ccccc2C1=O | inactive | –
CC(C)(CO)COC(=O)C(C)(C)CO | inactive | –
CC(C)(N=C=O)c1cccc(C(C)(C)N=C=O)c1 | inactive | –
O=S(=O)(O)CCS | inactive | –
CCCCCCCCCCCCOCC1CO1 (stereo not given) | inactive | –
Cc1ccc(N)c(S(=O)(=O)O)c1 | – | -10.1%
CC(=O)CCc1ccccc1 | inactive | –
CC(C)NCC(O)COc1cccc2ccccc12 (stereo not given) | inactive | –
O=C1O[C@H](CO)[C@@H](O)[C@H](O)[C@H]1O | inactive | –
C/C=C(C)/C=C/C=C(C)C | inactive | –

Structure (SMILES) | Potency | viability change, negative = cytotoxic
CC(=O)[C@@]1(O)CC[C@H]2[C@@H]3CCC4=CC(=O)CC[C@]4(C)[C@H]3CC[C@@]21C | inactive | –
O=S(=O)(O)c1cc(S(=O)(=O)O)c2c(N=Nc3ccccc3)c(O)ccc2c1 | inactive | –
OCC#CCO | inactive | –
CC(=O)Nc1ccc(C(=O)O)cc1 | inactive | –
O=C(Oc1ccccc1)c1ccc(O)cc1 | inactive | –
CC(C)Cc1ccccc1 | inactive | –
C=C(C)C(=O)OCCCCCC | inactive | –
Cc1cc(O)c2c(c1)C(=O)c1cc(O)cc(O)c1C2=O | inactive | –
CC1(C)CC(N=C=O)CC(C)(CN=C=O)C1 (stereo not given) | inactive | –
Oc1ccc2ccccc2c1 | inactive | –
NS(=O)(=O)c1cc2c(cc1Cl)NC=NS2(=O)=O | inactive | –
C=C(C)C(=O)OCCC[Si](OC)(OC)OC | inactive | –
CC1=C(/C=C/C(C)=C/C=C/C(C)=C/CO)C(C)(C)CCC1 | inactive | –
Cc1cc(=O)[nH]c(C(C)C)n1 | inactive | –
CS(=O)(=O)c1ccc([C@@H](O)[C@@H](CO)NC(=O)C(Cl)Cl)cc1 | inactive | –
ClC1=C(Cl)C(Cl)(Cl)C(Cl)=C1Cl | inactive | –
COCC(C)O (stereo not given) | inactive | –
CC1COc2ccccc2N1C(=O)C(Cl)Cl (stereo not given) | inactive | –
COCC(=O)O | inactive | –
CCCCCCOC(C)=O | inactive | –

— PubChem BioAssay (Tox21)
